PTHR1 agonist: PTHR1 (human) receptor agonism; hit rate 0.075% among 410,000; Potency, µM (top dose mostly 115 µM), for inactives: at the top dose activation, usual class: activators; HEK293 GP2 PTHR1 cells, GloSensor cAMP luminescence, 1 h; Q03431; also: potency is read from the fitted curve at half-maximal effect; nearly all actives have a fitted effect of over 55% in size
Target sequence (Q03431 whole entry, looked up): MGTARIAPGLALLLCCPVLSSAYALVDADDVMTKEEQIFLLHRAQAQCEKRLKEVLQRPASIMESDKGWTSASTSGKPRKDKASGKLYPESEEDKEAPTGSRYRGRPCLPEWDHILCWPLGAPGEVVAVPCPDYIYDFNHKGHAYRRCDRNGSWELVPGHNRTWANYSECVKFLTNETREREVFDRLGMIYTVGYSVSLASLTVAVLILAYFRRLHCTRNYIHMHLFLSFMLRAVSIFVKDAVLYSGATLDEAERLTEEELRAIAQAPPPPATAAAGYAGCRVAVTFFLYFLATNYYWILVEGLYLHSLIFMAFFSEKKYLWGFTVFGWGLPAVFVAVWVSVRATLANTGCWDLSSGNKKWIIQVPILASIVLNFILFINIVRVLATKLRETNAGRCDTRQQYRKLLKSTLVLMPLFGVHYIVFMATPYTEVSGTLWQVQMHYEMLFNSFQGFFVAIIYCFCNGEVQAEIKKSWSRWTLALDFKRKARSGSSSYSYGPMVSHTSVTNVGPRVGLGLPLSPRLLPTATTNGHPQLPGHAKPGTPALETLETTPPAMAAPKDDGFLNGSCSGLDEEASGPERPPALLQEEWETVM
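HEK-293-derived GP2 cells expressing PTHR1 and a GloSensor cAMP reporter, 3,000/well, plated overnight, given luciferin plus IBMX (each 0.5 mM as added) for 1 h at 37 °C, then compound for 1 h at 37 °C. Luminescence was read after 15 min at room temperature.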
LDHA inh: LDHA (human) enzyme inhibition; P00338; purified LDHA, NADH/diaphorase-resazurin fluorescence; active compounds read low; activity change, % (values are at about 110 or 230 µM); hit rate 0.15% among 480,000; AID 1347041; in the data active = activity change below about -30%; inconclusive = mostly about -25% to -30%;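 also: plate controls were DMSO wells for no effect and wells without enzyme for full effect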
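Enzyme activity of human lactate dehydrogenase 5 (2 nM; 0.06 mM NADH, 0.2 mM pyruvate, 5 min, RT) is measured via a resazurin/diaphorase fluorescence readout of residual NADH.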
TDP43 rescue: rescues yeast growth from TDP-43 toxicity; TDP-43 expressing yeast growth rescue, BacTiter-Glo, 24 h; Potency, µM (series often up to 46.1 µM), for the others: top-dose growth rescue (activation), usual class: activators; hit rate 1.8% among 410,000; AID 652104; also: potency is read from the fitted curve at half-maximal effect; % of control where 0% means no effect; nearly all actives have a fitted effect of over 50% in size
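Readout is BacTiter-Glo luminescence of cell growth, so inhibitors register as activators. TDP-43-expressing yeast at OD600=0.02 in galactose medium, after raffinose pregrowth to mid-log, were incubated with compound for 24 hr at 30 deg C.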
aSyn yeast inh: inhibitors of alpha-synuclein toxicity in yeast; Yeast expressing alpha-synuclein, growth rescue, BacTiter-Glo, 24 h; Potency, µM (highest dose often 46.1 µM), inactives show at the highest dose growth rescue (activation), usual class: activators; hit rate 0.14% among 370,000; AID 652106; also: potency is read from the fitted curve at half-maximal effect; % of control where 0% means no effect; nearly all actives have a fitted effect of over 65% in size
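Galactose-induced alpha-syn yeast (OD600=0.02, raffinose-pregrown) + pinned cpd, 24 hr, 30 deg C; growth by BacTiter-Glo luminescence. Growth restoration scores as activation.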
FUS yeast rescue: suppressors of FUS proteinopathy in yeast; hit rate 0.24% among 390,000; AID 1347120; S. cerevisiae FUS-expressing, growth rescue, OD600, 24 h; Potency, µM (series often up to 76.6 µM), most hits filed as activators;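 also: potency is read from the fitted curve at half-maximal effect; plate controls were DMSO vehicle for no effect and reference control for full effect; nearly all actives have a fitted effect of over 55% in size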
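Quantitative HTS measuring growth restoration of FUS-toxic yeast. Galactose-induced cells (OD 0.005) were exposed 24hr at 30C to compounds at several concentrations, then absorbance at 600 nm was recorded.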
Abeta yeast res: compounds reversing amyloid beta toxicity in yeast. yeast expressing A-beta42, growth rescue, OD600, 48 h; response scale: 0% DMSO, 100% iron-clioquinol control. Potency, µM (top dose mostly 46.1 µM), hits mostly activators. hit rate 0.063% among 410,000. AID 1347071; also: potency is read from the fitted curve at half-maximal effect; nearly all actives have a fitted effect of over 55% in size
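Yeast growth medium received pinned compounds, then yeast cells expressing toxic A-beta were added; plates incubated at 30 C for 48 hr. Growth read as absorbance at 600 nm, normalized to DMSO and equimolar FeCl3 plus clioquinol controls.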
Numbers without * were called inactive; i = inactive; ? = inconclusive; . = no result given; [ ] = dose if it differs, or a comment. Compounds with a hit are over-represented: about 1.9% of the library has one in this group of screens. Unless noted, calls follow the shape of the dose curve; as a rule, active = well fitted curve in the direction sought with a large enough effect; inconclusive = small, poorly fitted or top-dose-only effect, or another doubt; inactive = no such curve, though single readings can be large; an effect the other way counts as inactive or inconclusive.

SMILES	PTHR1 agonist	LDHA inh	TDP43 rescue	aSyn yeast inh	FUS yeast rescue	Abeta yeast res
Cc1oc(-c2cccs2)nc1CC(=O)N1CCC1	.	0.0	.	.	.	.
C=CCOc1c(Br)cc(CNc2ccc(NC(=O)C(C)C)c(OC)c2)cc1OCC	i	23.5	9.7%	9.7%	14.1µM*	i
N#Cc1ccccc1NC(=O)C1SC(=Nc2ccccc2)C(C(=O)Nc2ccc(Cl)cc2)=C1N (stereo not given)	-39.8%	-10.3	-1.6%[9.22 µM]	4.7%	i	i
O=C(OC(c1ccccc1)c1nccc2ccccc12)c1cc([N+](=O)[O-])cc([N+](=O)[O-])c1 (stereo not given)	-6.2%	1.1	6.31µM*	9.4%	.	i
CCOc1cc(/C=N/O)ccc1OCC(N)=O	.	0.1	.	.	.	.
COc1ccc(/C=C(\C#N)c2nc3ccccc3[nH]2)cc1I	.	3.8	.	.	.	.
CCOc1ccccc1N=C1SCC(C)N1C(=O)C1CCN(c2ncnc3sc(C)c(C)c23)CC1 (stereo not given)	-26.3%	1.3	20µM*	5.6%	i	i
O=c1cc(-c2ccccc2)sc2c1ccc1ccccc12	.	-7.1	.	.	.	.
C=C(C)CN(CC)C(=O)c1nc(-c2cccs2)oc1C	.	-1.3	.	.	.	.
Cc1cc(C)c(OCC(=O)Nc2cccc(-c3nc4ncccc4o3)c2)c(Br)c1	-9.4%	-23.3	23.6%	.	i	i
CCO[C@@H]1OC(C(=O)Nc2ccccc2)=C[C@H](c2ccc(C(F)(F)F)cc2)[C@H]1CCCO	-35.6%	0.0	12.6µM*	0.1%	?	?
Cc1nn(-c2ccccc2)c2sc(C(=O)NC3CCN(Cc4ccccc4)CC3)cc12	.	4.7	.	.	.	.
CCOc1ccccc1NC(=O)c1cnccn1	-25.8%	-2.8	11.2µM*	-9.0%	i	i
Cc1cccc(NC(=S)NCc2ccc(Cl)cc2)c1	.	-3.9	.	.	.	.
CN(CC(=O)Nc1ccc(Cl)c(Cl)c1)CC(=O)N(CCC#N)c1ccccc1F	.	8.0	.	.	.	.
CCOc1cc2c(cc1/C=C/C(=O)O)OC(C)C2 (stereo not given)	-6.5%	0.6	22.4µM*	-9.6%	i	i
O=C(CC(=O)c1ccccn1)c1ccccc1	-33.5%	7.8	?	12.6µM*	.	?
Cn1c(Cl)nc2c1c(=O)n(Cc1ccc(Cl)cc1Cl)c(=O)n2C	.	0.7	.	.	.	.
CCN(CC)C(=O)CSCc1cnn(-c2ccccc2)c1-n1cccc1	-10.9%[57.5 µM]	-2.5	17.8µM*	0.6%	i	i
Cc1cc(C)c(C#N)c(Sc2ccc3c(c2)OCCCO3)n1	.	-1.7	.	.	.	.
Cc1cc2nc(COC(=O)c3ccc(NC(=O)c4ccc(F)cc4)cc3)cc(=O)n2o1	.	-1.7	.	.	.	.
CC1(C)CC(NC(=O)c2cc3cc(Br)ccc3oc2=O)CC(C)(C)N1	.	-16.1	.	.	.	.
O=C(O)c1cc(C(=O)O)cc(N2C(=O)CSC2=S)c1	i	3.3	14.5%	7.0%	i	i
Clc1ccc(CSc2nnc(-c3cccnc3)o2)cc1	-64.4%	2.9	11.2µM*	8.3%	i	i
CCCCOc1cccc(C2(C(=O)O)CCCC2)c1	i	-8.1	20µM*	9.7%	i	i[9.22 µM]
SMILES	PTHR1 agonist	LDHA inh	TDP43 rescue	aSyn yeast inh	FUS yeast rescue	Abeta yeast res
O=c1c2ccccc2nnn1CSc1ccc2c(c1)OCCO2	-6.0%[57.5 µM]	-2.9	11.2µM*	?	i	i
CC(C)c1ccc(-c2cc(=O)c3cc(NC(=O)CCc4cc(Cl)no4)ccc3o2)cc1	.	1.2	.	.	.	.
O=C1/C(=C/c2ccncc2)SC(=S)N1C1CCS(=O)(=O)C1 (stereo not given)	-47.7%	14.0	12.6µM*	0.1%	i	i
COc1ccc(/C=C2\COc3ccccc3C2=O)cc1OC	-29.2%	-2.2	2.82µM*	23.4%	i	i
O=C(Nc1ccccc1C(=O)NC1CCCC1)c1ccnc(-n2cncn2)c1	.	0.6	.	.	.	.
CCOC(=O)C1=CCN(S(=O)(=O)c2cccc(Cl)c2)C1c1ccc(C)cc1 (stereo not given)	-70.3%	-8.2	?	?	i	i
CC1CCc2noc(NC(=O)COc3ccccc3)c2C1 (stereo not given)	.	0.1	.	.	.	.
CCN(CC)CCNC(=O)CCc1c(C)nc2c(c1C)c(=O)n(C)c(=O)n2C	.	6.9	.	.	.	.
Cc1oc(-c2cccc(Br)c2)nc1Cn1c(SCc2cccc(F)c2)nc2cccnc21	-11.5%	-5.3	28.2µM*	.	i	?
CCOC(=O)c1sc(NC(=O)c2c(-c3ccccc3)c(-c3ccccc3)nn(C)c2=O)nc1C	i	-1.2	15.8µM*	.	?	i
C#CCn1c(/C=C/c2ccc(Cl)cc2)nc2ccccc21	-42.4%	-6.8	35.5µM*	.	i	i
CC(C)C[C@@H]1Cc2[nH][nH]c(=O)c2[C@H](c2ccc(Cl)cc2)O1	i	1.5	?	21.5%	i	i
CCCCN(CCCC)C1=C(C(=O)c2ccccc2)N(C)S(=O)(=O)c2ccccc21	i	-0.3	6.2%	15.8µM*	i	i
CCN1CCN(C(C)C(=O)NC2CCCCC2)CC1 (stereo not given)	i	-30.8*	5.3%	-9.0%	i	i
COC(=O)[C@]12C[C@H](CC(=O)NCCC(C)C)C(=O)N(Cc3ccco3)C1=C[C@H](C(C)C)O[C@@H]2C1CC1	.	.	.	.	i	.
Nc1c(-c2ccccc2)cnn1-c1cccc(Cl)c1	-36.8%	-1.0	15.8µM*	4.2%	i	i
Cn1c(=O)c2c(nc(NCCO)n2Cc2ccc(Cl)cc2)n(C)c1=O	.	11.8	.	.	.	.
CCCC(Oc1ccc(Br)cc1)c1nc2c3cc(OC)c(OC)cc3nc(=S)n2[nH]1 (stereo not given)	i	-5.9	15.9%	1.4%	.	i
COc1ccc(S(=O)(=O)NCc2cccn2Cc2cccc(C)c2)cc1OC	-15.1%	1.5	35.5µM*	.	i	i
CCn1c(/C=C/c2ccccc2F)nc2ccccc2c1=O	i	-8.4	8.91µM*	-5.4%	i	i
COc1ccc(-c2nc(CNC(=O)Nc3ccccc3OC)c(C)o2)cc1	.	4.4	.	.	.	.
Cc1ccccc1OCCOc1ccc2ccc(=O)oc2c1	.	0.4	.	.	.	.
O=C(O)c1ccc(/C=C/C(=O)c2ccc3c(c2)OCCCO3)cc1	-30.2%	-7.6	2.2%	6.4%	i	i
COc1ccc(CCNC(=O)c2ccc3c(Cl)c4c(nc3c2)CCCC4)cc1OC	-26.0%	-4.8	0.0%	.	i	i
COc1ccc(CCNC(=O)CCc2c(C)nc3cc(-c4ccccc4OC)nn3c2C)c(OC)c1	-17.4%	0.8	17.8µM*	.	?	i
O=C(Nc1nc(-c2ccccn2)cs1)c1cc(Cl)ccc1[N+](=O)[O-]	-2.0%	-0.7	?	?	i	12.6µM*

Bioassay records as filed in PubChem.
